Screening data: PubChem, National Center for Advancing Translational Sciences (NCATS)
USP1 inh = Inhibitors of USP1/UAF1: Primary Screen; recombinant USP1/UAF1, Ub-Rhodamine cleavage fluorescence; Potency, µM (highest dose often 57.1 µM), for the others: top-dose activity change, negative = inhibition, actives largely listed as inhibitors; 390,000 compounds, 0.23% hits; AID 743255, 2014; note: potency is the fitted concentration of half-maximal effect; nearly all actives have a fitted effect of over 60% in size
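1 nM enzyme complex + cpd, 15 min RT; start with Ub-Rho 150nM final; kinetic fluorescence ex 480/em 540, 6 reads q60 s. Buffer 50mM HEPES pH 7.8, 0.5mM EDTA, 0.1 mg/ml BSA, 1mM TCEP, 0.01% Tween-20.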
GALK inhibitor = qHTS Assay for Inhibitors of Human Galactokinase (GALK); Potency, µM (highest dose often 57.5 µM), inactives show at the top dose activity change, negative = inhibition, hits mostly inhibitors; 270,000 compounds, 0.007% hits; Purified GALK, Kinase-Glo residual ATP luminescence; AID 1868, 2009; note: potency is the fitted concentration of half-maximal effect
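Galactose (100 uM) and ATP (35 uM) were turned over by 5 nM GALK for 1 h at RT. Kinase-Glo Plus then converted the remaining ATP into a luminescent signal.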
TrxR1 inh = qHTS Assay for Inhibitors of Mammalian Selenoprotein Thioredoxin Reductase 1 (TrxR1): qHTS | AID 588453, 2011 | Thioredoxin reductase 1, cytoplasmic (Rattus norvegicus), O89049 | 390,000 compounds, 1% hits | Potency, µM (highest dose often 114 µM), inactives show at the highest dose activity change, negative = inhibition, most hits filed as inhibitors | recombinant rTrxR1, NADPH fluorescence consumption, selenite substrate; note: potency is the fitted concentration of half-maximal effect; nearly all actives have a fitted effect of over 65% in size
Target sequence (O89049 whole entry, looked up): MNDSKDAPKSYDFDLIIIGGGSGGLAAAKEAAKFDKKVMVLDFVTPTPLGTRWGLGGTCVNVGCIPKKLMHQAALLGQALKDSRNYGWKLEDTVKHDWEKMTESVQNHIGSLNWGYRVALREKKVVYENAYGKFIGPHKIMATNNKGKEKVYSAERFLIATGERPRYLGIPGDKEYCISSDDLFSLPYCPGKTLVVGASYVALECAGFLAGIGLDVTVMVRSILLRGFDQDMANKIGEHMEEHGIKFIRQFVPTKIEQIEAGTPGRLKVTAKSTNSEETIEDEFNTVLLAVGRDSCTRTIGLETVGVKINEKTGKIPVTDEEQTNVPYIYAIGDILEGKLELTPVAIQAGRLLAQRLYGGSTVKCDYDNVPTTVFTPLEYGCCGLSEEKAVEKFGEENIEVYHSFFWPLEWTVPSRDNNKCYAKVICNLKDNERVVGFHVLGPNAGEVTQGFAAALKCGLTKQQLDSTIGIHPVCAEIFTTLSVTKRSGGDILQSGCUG
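Rat TrxR1 (90 nM in the dispensed reagent) was pre-reduced with 400 uM NADPH for 5 min at room temperature, then incubated with compound for 15 min. After 400 uM selenite was added, NADPH fluorescence (Ex 340/Em 450 nm) was followed for 8 min.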
Coupling enz = qHTS Assay for Inhibitors of Fructose-1,6-bisphosphate Aldolase from Giardia Lamblia: Coupling assay counterscreen; coupling enzyme system counterscreen, AmpLite Red fluorescence; activity change, negative = inhibition, % at 58.2 µM, hits read low; 290,000 compounds, 0.67% hits; in the data active = activity change below about -30%
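First, compound is pin-transferred into glyceraldehyde-3-phosphate coupling-enzyme reagent at 57.5 uM final and held 10 min at RT. Next, substrate, coupling system and AmpLite Red are added. After 20 min RT, fluorescence (525/598 nm) is read.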
TrxR1 substrate = qHTS Assay for Substrates of Mammalian Selenoprotein Thioredoxin Reductase 1 (TrxR1): qHTS. purified TrxR1 substrate turnover, NADPH consumption readout. Thioredoxin reductase 1, cytoplasmic (Rattus norvegicus), O89049. 390,000 compounds, 0.01% hits. Potency, µM (series often up to 114 µM), without a hit: at the highest dose activity change, negative = substrate turnover; note: potency is the fitted concentration of half-maximal effect; nearly all actives have a fitted effect of over 50% in size
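Rat TrxR1, dispensed at 90 nM, was prereduced with 400 uM NADPH (final) for 5 min at ~22 deg C, then incubated with compound 15 min before 400 uM selenite. A first-read NADPH fluorescence drop versus no-compound background flagged substrates.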
Starred values were filed as active, the others as inactive; u = inconclusive; x = not tested or not shown; ! = a repeat was not active; [ ] = remark or other dose. Most compounds without a hit are left out; they make up all but 1.5% or so of the library. Unless noted, calls come from the whole dose curve; as a rule, active = well fitted curve in the direction sought with a large enough effect; inconclusive = small, poorly fitted or top-dose-only effect, or another doubt; inactive = no such curve, though single readings can be large; an effect the other way counts as inactive or inconclusive. % is set by controls: 0 for no effect and ±100 for the full control effect.

SMILES | USP1 inh | GALK inhibitor | TrxR1 inh | Coupling enz | TrxR1 substrate
CC(=O)Oc1ccc(N2C(=O)C3C4C=CC(C5CC45)C3C2=O)cc1[N+](=O)[O-] (stereo not given) | -4% | x | 45µM* | 3 | -11%
C=CCSc1nc2c(c(=O)[nH]1)C(c1ccccc1)C(C#N)=C(N)O2 (stereo not given) | -16% | -5% | 22% | 11 | 11%
CCOC(=O)c1nc(S(C)(=O)=O)ncc1Cl | -18% | -1% | 18µM* | -1 | 10%
COc1ccc(-c2csc(NC(=S)NC(=O)/C=C/c3ccco3)n2)cc1OC | -14% | -1% | -6% | 3 | -7%
CO[C@H]1COC(=O)C/C=C\[C@H](C)[C@@H](OC)COC(=O)[C@@H](C)COC(=O)C/C=C\[C@@H]1C | x | x | x | 3 | x
CCN(C(=O)COC(=O)/C=C/c1ccco1)C1CCCCC1 | -5% | x | 35µM* | x | -6%
COc1ccc(CCNC(=O)CS(=O)Cc2nc(-c3ccccc3Cl)oc2C)cc1OC (stereo not given) | -17% | -1% | 27% | x | 7%
Cc1c([N+](=O)[O-])nnn1-c1cc(Cl)cc(Cl)c1 | -19% | 7% | 16µM* | 2 | 8%
O=C(CS(=O)c1ccc(C(F)(F)F)cc1[N+](=O)[O-])Oc1ccc(Cl)cc1 (stereo not given) | u | -1% | 50µM* | -15 | -12%
O=C(Nc1nc2c(s1)CN(Cc1ccccc1)CC2)C1CCC1 | -24% | 0% | 31%[57.1 µM] | -4 | -11%[57.1 µM]
C#CCOCCOCCOCCNc1nc(N2CCN(C(=O)Cn3cc(CCCN=C(N)N)nn3)CC2)nc(N2CCN(C(=O)[C@H]([C@@H](C)O)n3cc(CCCCN)nn3)CC2)n1 | u | x | 71µM* | x | -1%
Cc1cc2c(cc1C)N[C@]1(C[C@H]3CCCC(=O)N4CC[C@@H](C1)[C@@H]34)C(=NC1CCCCC1)N2 | x | x | 3% | x | -2%
O=C(C[n+]1csc2ccccc21)c1ccc(O)c(O)c1 | x | x | 33% | x | 0%
Cc1nc(S(=O)(=O)c2ccc(Cl)cc2)c(NCc2ccccc2)o1 | -13% | 0% | 45µM* | 0 | -1%
Cc1c(N2C(=O)/C(=C3/C(=O)N(C)c4ccccc43)SC2=S)c(=O)n(-c2ccccc2)n1C | 3% | -2% | -12% | -8 | 2%
Oc1cc(O)c(/C=C/c2ccnc3ccccc23)c(O)c1 | x | x | -6% | x | 4%
O=C(C[n+]1ccccc1Cl)c1ccc2c(c1)CCCC2 | x | x | -17% | x | 0%
O=C1C2=C(c3ccccc31)[N+](=O)C1CCCCC1N2[O-] (stereo not given) | u | -2% | 16%[57.1 µM] | -38* | -2%[57.1 µM]
C#CCOCCOCCOCCNc1nc(N2CCN(C(=O)[C@H](CCC(=O)O)n3cc(C(N)CC(C)C)nn3)CC2)nc(N2CCN(C(=O)[C@H](Cc3cc4ccccc4[nH]3)n3cc(C(N)CC(C)C)nn3)CC2)n1 (stereo not given in full) | -26% | 6% | 28µM* | 4 | 5%
O=C(COc1ccccc1C(=O)Nc1ccccc1)NC1CCCCC1 | x | x | 7% | x | 5%
CNC(=O)c1cc(-c2cccs2)on1 | x | x | u | x | -2%
Cc1nn(-c2cccc(Cl)c2)c2nc(-c3ccco3)cc(C(=O)O)c12 | -25% | -7% | 50µM* | 16 | 51%
CCC(NC(=O)Nc1ccc(O)cc1)(C(F)(F)F)C(F)(F)F | -17% | 6% | 9%[57.1 µM] | -43* | -9%
O=C(CBr)c1ccc(Oc2ccc(C(=O)C[n+]3cccc(Br)c3)cc2)cc1 | x | x | -8% | x | 4%
CC(C)[n+]1ccn(C2=C([O-])c3ccccc3C(=O)/C2=N\S(=O)(=O)c2ccccc2)c1 | u | 5% | -1%[57.1 µM] | -44* | -4%[57.1 µM]
SMILES | USP1 inh | GALK inhibitor | TrxR1 inh | Coupling enz | TrxR1 substrate
Cn1cnc([N+](=O)[O-])c1Sc1ncccc1N | -9% | -4% | 35µM* | 1 | -3%
O=C(C[N+]1(CCO)CCOCC1)c1ccc(F)c2ccccc12 | x | x | 2% | x | 11%[0.0914 µM]
Cc1cc(SC#N)cc(C)c1NC(=O)CCl | -23% | 0% | 50µM* | 1 | -7%
COc1ccc(N2C(=O)[C@@H]3[C@H](C2=O)[C@H]2c4ccccc4C=CN2[C@@H]3C(C)=O)cc1 | 16µM* | -3% | -28% | -42* | -12%
CCOc1ccc(C(c2c(O)cc(C)n(CCOC)c2=O)N2CCN(c3ccccc3)CC2)cc1 (stereo not given) | u | x | 11µM* | x | 8%[57.1 µM]
Fc1ccc(-c2nc3nc4ccccc4nc3n2Cc2ccco2)cc1 | -23% | 5% | u | 1 | 5%
CCCCCCCCCCCC | x | x | x | 0 | x
C=C1CC2C(=O)N(Cc3cc(OC)ccc3OC)C(C(=O)OCC)C1N2C (stereo not given) | x | x | 10% | 2 | -2%
Cc1ccc2[nH]c(=O)c(C(c3nnnn3C3CCCC3)N3CCCc4ccccc43)cc2c1 (stereo not given) | -28% | 0% | u | -44* | -5%
CN(C)c1ccc(/C=C/c2ccnc3ccccc23)c(N)c1 | x | x | 14% | x | 5%
CC(=O)Nc1ccc(NC(=O)C(C)OC(=O)c2ccccc2NS(=O)(=O)c2cccs2)cc1 (stereo not given) | -13% | -5% | -5% | -12 | -2%
Cc1ccc(S(=O)(=O)N2CN(Cc3ccco3)c3nc4ccccc4nc32)cc1 | -24% | 2% | u | 2 | 2%
COc1ccc(CNC(=O)CCS(=O)(=O)c2ccc(Br)cc2)cc1 | -5% | -3% | -7% | 4 | -2%
Cn1c(=O)n(Cc2ccccc2)c(=O)c2c1nc1n2CCCN1Cc1ccccc1 | -9% | 1% | 19%[57.1 µM] | -1 | 6%[57.1 µM]
Cc1cc(S(=O)(=O)Nc2cccc([N+](=O)[O-])c2)c(C)s1 | -7% | 2% | 31% | 0 | 4%
COC(=O)[C@H](Cc1ccccc1)NC(=O)O[C@@H]1C(=O)c2cc(OC)ccc2O[C@H]1c1cccc(OC)c1 | x | x | x | 3 | x
COc1ccccc1/C=C/C(=O)OC(C)CN1CCOCC1 (stereo not given) | -10% | -1% | -1% | -45* | 32%
O=c1c(C(c2ccc(Br)cc2)c2c(O)nc3n(c2=O)CCS3)c(O)nc2n1CCS2 | -19% | 0% | 1.6µM* | 7 | 4%
CCOc1ccc(C2CC(=O)n3nc(-c4ccc(C)cc4)nc3S2)cc1 (stereo not given) | 1% | x | 34% | x | 4%
